# Source: PubChem BioAssay (Tox21)
# Records with an inconclusive call do not appear. A call without a number means that no potency is given here. The source made the active and inactive calls. Calls come from the whole dose curve; as a rule, active = well fitted curve in the direction sought with a large enough effect in the repeat runs; inconclusive = weak or mixed curves; inactive = no such curve, though single readings can be large; an effect the other way counts as inactive or inconclusive. Starred links: 1 amine or outer side, 2 acyl side, 3 side chain; linkers in the order of their positions; H or OH if unused. Positions of bridges follow the written chain, without caps; N, C: chain ends. Non-standard residues stand in square brackets, D forms with d. Residues, ends and D or L forms follow the SMILES beside them. *: point of attachment. X5 = NC1=N[C@@H]([C@H](N[*:1])C(=O)[*:2])C[C@H](O)N1; ΔAla(Z-3-ureido) = NC(=O)N/C=C(\N)C(=O)O; β3hOrn = NCCC[C@H](N)CC(=O)*; Orn = NCCC[C@H](N)C(=O)O; Dap = NC[C@H](N)C(=O)O; Mpa = O=C(O)CCS
# Assay: qHTS assay for small molecule disruptors of the mitochondrial membrane potential (AID 720635); note: potency is the fitted concentration of half-maximal effect
# Conditions: HepG2 mitochondrial membrane potential, Mito-MPS dye ratio; series mostly up to 83.2 µM
# How it was run: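 HepG2 cells exposed to compound 1 hr at 37C, then Mito-MPS dye 30 min. Ratio read of aggregate (540/590 nm) versus monomer (490/535 nm) fluorescence.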
row,Structure (SMILES),Potency
1,NCCC[C@H](N)C(=O)O,inactive
2,CN1[C@@H]2CCC[C@H]1CC(NC(=O)c1nn(C)c3ccccc13)C2 (stereo partly drawn),inactive
3,CS(=O)(=O)NC(=O)CCC/C=C\C[C@H]1C(=O)C[C@@H](O)[C@@H]1/C=C/[C@H](O)COc1ccccc1,inactive
4,OC[C@@H](O)C(O)[C@H](O)CO,inactive
5,N[C@@H](C(=O)N[C@@H]1C(=O)N2C(C(=O)O)=C(CSc3cn[nH]n3)CS[C@H]12)c1ccc(O)cc1,inactive
6,CC1(C)S[C@@H]2[C@H](NC(=O)Cc3ccccc3)C(=O)N2[C@H]1C(=O)O,inactive
7,COC(=O)[C@H]1[C@H]2C[C@@H]3c4[nH]c5cc(OC)ccc5c4CCN3C[C@H]2C[C@@H](OC(=O)/C=C/c2cc(OC)c(OC)c(OC)c2)[C@@H]1OC,inactive
8,Cn1nnnc1SCC1=C(C(=O)O)N2C(=O)[C@@H](NC(=O)[C@H](OC=O)c3ccccc3)[C@H]2SC1,inactive
9,CC(C)(C)CC(=O)OCC(=O)[C@@]12OC(C)(C)O[C@@H]1C[C@H]1[C@@H]3CCC4=CC(=O)C=C[C@]4(C)[C@@]3(F)[C@@H](O)C[C@@]12C,13.3 µM (active)
10,COc1ccc2c(=O)c(C)c(-c3ccccc3)oc2c1CN(C)C,inactive
11,CCOC(=O)COc1ccc2c(C)c(CCN(CC)CC)c(=O)oc2c1,inactive
12,O=C(O)[C@H](CC(=O)N1C[C@H]2CCCC[C@H]2C1)Cc1ccccc1,inactive
13,C=C1/C(=C\C=C2/CCC[C@]3(C)[C@@H]([C@H](C)OCCC(C)(C)O)CC[C@@H]23)C[C@@H](O)C[C@@H]1O,inactive
14,N=C(N)c1ccc(OCCCOc2ccc(C(=N)N)cc2Br)c(Br)c1,inactive

# Assay: qHTS assay to test for compound auto fluorescence at 590 nm (red) in HepG2 cells (AID 720674)
# Conditions: HepG2 autofluorescence, red 540/590 nm, 1 h; series mostly up to 46 µM
# How it was run: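 HepG2 cells, 2,000 per well in MEM with 10% FBS, attached overnight at 37 C, then got 23 nL compound or DMSO. After 1 hr at 37 C, 5% CO2, red fluorescence was read at 540/590 nm against Rose Bengal sodium as reference.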
row,Structure (SMILES),Potency
1,COCC1=C(C(=O)OC(C)OC(=O)OC(C)C)N2C(=O)[C@@H](NC(=O)/C(=N\OC)c3csc(N)n3)[C@H]2SC1 (stereo partly drawn),inactive
2,CO[C@@H]1[C@@H](O[C@@H]2O[C@H](C)[C@@H](O[C@H]3C[C@@](C)(O)[C@@H](OC(=O)CC(C)C)[C@H](C)O3)[C@H](N(C)C)[C@H]2O)[C@@H](CC=O)C[C@@H](C)[C@@H](O)/C=C/C=C/C[C@@H](C)OC(=O)C[C@H]1O,inactive
3,CC(=O)O[C@H]1C[C@@H]2CC[C@@H]3[C@H](CC[C@@]4(C)[C@H]3C[C@H](N3CC[N+](C)(C)CC3)[C@@H]4OC(C)=O)[C@@]2(C)C[C@@H]1N1CC[N+](C)(C)CC1,inactive
4,NCCC[C@H](N)CC(=O)N[C@H]1CNC(=O)[C@H]([C@H]2C[C@H](O)NC(N)=N2)NC(=O)/C(=C/NC(N)=O)NC(=O)[C@H](CO)NC(=O)[C@H](CO)NC1=O (β3hOrn-[Dap]SS[ΔAla(Z-3-ureido)][X5]; lactam 1-C),inactive
5,CCOc1ccc(C[C@H]2NC(=O)CCSSC[C@@H](C(=O)N3CCC[C@H]3C(=O)N[C@@H](CCCN)C(=O)NCC(N)=O)NC(=O)[C@H](CC(N)=O)NC(=O)[C@H]([C@@H](C)O)NC(=O)[C@H]([C@@H](C)CC)NC2=O)cc1 ([Mpa][dY](Et)ITNCP[Orn]G-NH2; disulfide 1-6),inactive
6,O=P(O)(O)C(O)(Cc1cnc2ccccn12)P(=O)(O)O,inactive
7,OCC(O)COc1ccc(Cl)cc1 (stereo not drawn),inactive
8,CCCCCCCCCCCCCCCC(=O)OC[C@@H](NC(=O)C(Cl)Cl)[C@H](O)c1ccc([N+](=O)[O-])cc1,inactive
9,NC(=O)Oc1ccc(Cc2ccccc2)cc1,inactive
10,CCCC(CCC)C(N)=O,inactive
11,CC1CC(OC(=O)C(O)c2ccccc2)CC(C)(C)C1 (stereo not drawn),inactive
12,OC(CN1CCCCC1)c1cc(-c2ccccc2)on1 (stereo not drawn),inactive
13,CCC(c1ccccc1)c1noc(CCN(CC)CC)n1 (stereo not drawn),inactive
14,O=S(O)CNc1ccc(S(=O)(=O)c2ccc(NCS(=O)O)cc2)cc1,inactive
15,C=CCN1CCCC1CNC(=O)c1cc(S(N)(=O)=O)cc(OC)c1OC (stereo not drawn),inactive
16,CCCCCCCCCCCCCCCCCC(=O)OCCO,inactive
17,CCCCCCCCCCCCCCCCCCCCCC(=O)Nc1ccn([C@@H]2O[C@H](CO)[C@@H](O)[C@@H]2O)c(=O)n1,inactive
18,CCCCOC(=O)C(=O)Nc1cccc(-c2nn[nH]n2)c1,inactive
19,CCOC(=O)[C@H](CCc1ccccc1)N[C@H]1CCCN2CCC[C@@H](C(=O)O)N2C1=O,inactive
20,CC(C)CN(C[C@@H](O)[C@H](Cc1ccccc1)NC(=O)O[C@@H]1CCOC1)S(=O)(=O)c1ccc(N)cc1,inactive

row,Structure (SMILES),Potency
1,O.O=C([O-])CC([S-])C(=O)[O-].[Au+].[Na+].[Na+] (stereo not drawn),inactive
2,O=P(O)(O)C(Sc1ccc(Cl)cc1)P(=O)(O)O,inactive
3,O=C(CCCN1CCC(C(=O)c2ccc(F)cc2)CC1)c1ccc(F)cc1,inactive
4,C[C@H]1C[C@H]2[C@@H]3CCC4=CC(=O)C=C[C@]4(C)[C@@]3(F)[C@@H](O)C[C@]2(C)[C@@]1(O)C(=O)CCl,inactive
5,CC#CCC(C)[C@H](O)/C=C/[C@@H]1[C@H]2C/C(=C/CCCC(=O)O)C[C@H]2C[C@H]1O (stereo partly drawn),inactive
6,NCCC[C@H](N)C(=O)O,inactive
7,CN1[C@@H]2CCC[C@H]1CC(NC(=O)c1nn(C)c3ccccc13)C2 (stereo partly drawn),inactive
8,CS(=O)(=O)NC(=O)CCC/C=C\C[C@H]1C(=O)C[C@@H](O)[C@@H]1/C=C/[C@H](O)COc1ccccc1,inactive
9,OC[C@@H](O)C(O)[C@H](O)CO,inactive
10,N[C@@H](C(=O)N[C@@H]1C(=O)N2C(C(=O)O)=C(CSc3cn[nH]n3)CS[C@H]12)c1ccc(O)cc1,inactive
11,CC1(C)S[C@@H]2[C@H](NC(=O)Cc3ccccc3)C(=O)N2[C@H]1C(=O)O,inactive
12,COC(=O)[C@H]1[C@H]2C[C@@H]3c4[nH]c5cc(OC)ccc5c4CCN3C[C@H]2C[C@@H](OC(=O)/C=C/c2cc(OC)c(OC)c(OC)c2)[C@@H]1OC,inactive
13,Cn1nnnc1SCC1=C(C(=O)O)N2C(=O)[C@@H](NC(=O)[C@H](OC=O)c3ccccc3)[C@H]2SC1,inactive
14,CC(C)(C)CC(=O)OCC(=O)[C@@]12OC(C)(C)O[C@@H]1C[C@H]1[C@@H]3CCC4=CC(=O)C=C[C@]4(C)[C@@]3(F)[C@@H](O)C[C@@]12C,inactive
15,COc1ccc2c(=O)c(C)c(-c3ccccc3)oc2c1CN(C)C,inactive
16,CCOC(=O)COc1ccc2c(C)c(CCN(CC)CC)c(=O)oc2c1,inactive
17,O=C(O)[C@H](CC(=O)N1C[C@H]2CCCC[C@H]2C1)Cc1ccccc1,inactive
18,C=C1/C(=C\C=C2/CCC[C@]3(C)[C@@H]([C@H](C)OCCC(C)(C)O)CC[C@@H]23)C[C@@H](O)C[C@@H]1O,inactive
19,N=C(N)c1ccc(OCCCOc2ccc(C(=N)N)cc2Br)c(Br)c1,inactive
